Source: PubChem (National Center for Advancing Translational Sciences (NCATS))
TDP1 cell noCPT – qHTS for Inhibitors of human tyrosyl-DNA phosphodiesterase 1 (TDP1): qHTS in cells in absence of CPT; AID 686978, 2013; actives 15% (n = 420,000); DT40 Tdp1-/- hTDP1 cells, no CPT, ATP luminescence, 48 h; Potency, µM (titrated, usually from 46.2 µM), without a hit: at the highest dose activity change, negative = growth inhibition, hits mostly inhibitors; also: potency is read from the fitted curve at half-maximal effect; nearly all actives have a fitted effect of over 55% in size
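Growth kinetics read by CellTiter-Glo luminescence after ≥48 hr at 37 °C. Cells: DT40 Tdp1-/- stably carrying human TDP1, 400 per well, compound exposure in the absence of CPT (DMSO vehicle).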
HT1080 IDH1KD tx – HT-1080 IDH1 knockdown cell toxicity (counter line); HT-1080 IDH1 knockdown viability, ATP luminescence, 48 h; Potency, µM (doses to about 46.1 µM), for inactives: at the highest dose activity, negative = toxicity, actives largely listed as cytotoxic; actives 2% (n = 360,000);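 also: potency is read from the fitted curve at half-maximal effect; 0% = DMSO wells and -100% = cell-free medium wells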
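Using the IDH1-knockdown HT-1080 line run in the same batch and compound series as the NT line, viability after 48 h at 37 °C was determined by CellTiter-Glo luminescence and expressed as % activity.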
HT1080-NT tox – kills 2HG-producing HT-1080-NT fibrosarcoma cells; HT-1080-NT fibrosarcoma viability, CellTiter-Glo ATP luminescence, 48 h; actives 1.6% (n = 360,000); AID 686970; Potency, µM (highest dose often 46.1 µM), for inactives: at the highest dose activity, negative = less viability, usual class: cytotoxic;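 also: NT is the 2HG producing partner of a matched IDH1 knockdown line; potency is read from the fitted curve at half-maximal effect; 0% = DMSO-treated cells and -100% = media-only wells without cells; nearly all actives have a fitted effect of over 55% in size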
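HT-1080-NT fibrosarcoma cells (2HG-overproducing), 750 cells/well in RPMI with 5% FBS, dosed after 2 h and incubated 48 h at 37C. CellTiter-Glo luminescence normalized to DMSO and no-cell wells; concentration-response curves fitted and classed.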
TDP1 cell CPT – growth inhibition of DT40 Tdp1-/-;hTDP1 cells with camptothecin (screen for TDP1 inhibitors). chicken DT40 Tdp1-/-;hTDP1 cells + 20 nM CPT, ATP luminescence, 48 h. Potency, µM (titrated, usually from 46.2 µM), for inactives: top-dose activity change, negative = growth inhibition, hits mostly inhibitors. actives 12% (n = 420,000). AID 686979; also: potency is read from the fitted curve at half-maximal effect; nearly all actives have a fitted effect of over 55% in size
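Cell growth measured by CellTiter-Glo luminescence after a minimum 48 h, 37 C compound exposure with 20 nM CPT in Tdp1-knockout DT40 cells stably expressing hTDP1, seeded 400/well; qHTS titration format.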
IL-1B inflam inh – inflammasome signaling inhibition, IL-1 beta readout. THP-1 LPS/ATP IL-1B secretion, AlphaLISA, 16 h; active compounds read low. actives 4.7% (n = 360,000). AID 743279. activity change, % at 57.5 µM; in the data active = activity change below about -50%; inconclusive = mostly about -30% to -49%
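THP-1 cells pretreated 1 hr with compounds (up to 57.5 uM final), then stimulated with LPS (250 ng/mL final) plus ATP (1.25 mM final); secreted IL-1B measured by AlphaLISA after 16 hr, decreased signal indicating inhibition.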
* marks the source's active call; other numbers are inactive results; u = inconclusive; x = no result given; [ ] = another dose, or the depositor's remark. In the library only some 19% were active in any assay of this set; here they are far more common. Unless noted, calls follow the shape of the dose curve; as a rule, active = well fitted curve in the direction sought with a large enough effect; inconclusive = small, poorly fitted or top-dose-only effect, or another doubt; inactive = no such curve, though single readings can be large; an effect the other way counts as inactive or inconclusive. Unless noted, % is scaled to controls: 0 for no effect and ±100 for the full control effect.

SMILES	TDP1 cell noCPT	HT1080 IDH1KD tx	HT1080-NT tox	TDP1 cell CPT	IL-1B inflam inh
N#Cc1cccc(C(Br)S(=O)(=O)c2ccccc2)c1 (centres undefined)	u	0%	1%	-27%	-20
O=C(CSc1nnc(-c2ccncc2)o1)Oc1ccccc1	-9%	21%	17%	-1%	5
Cc1ccc(NC(=O)c2oc3ccccc3c2NC(=O)C2CCCO2)cc1C (centres undefined)	8.2µM*	-22%	-30%	10µM*	-5
CN(Cc1nc2ccccc2c(=O)[nH]1)C(=O)COc1ccccc1Cc1ccccc1	u	u	-25%	u	17
O=C(Nc1ccc(N2CCN(C(=O)c3ccco3)CC2)cc1)c1ccccc1Br	u	0%	1%	u	-62*
CCOC(=O)/C=C/C(=O)Nc1cccc([N+](=O)[O-])c1	4.1µM*	-26%	u	1.6µM*	-65*
Cc1nnc(NC(=O)c2nc(SCc3ccccc3F)ncc2Cl)s1	-8%	x	x	4%	x
O=C(/C=C/c1ccco1)N/C(=C\c1ccco1)C(=O)NCCc1nc2ccccc2[nH]1	u	-6%	1%	-27%	4
C[C@H](NC(=O)[C@@H]1CCCN1C(=O)[C@@H]1CCCN1C(=O)c1cccs1)c1ccccc1	-14%	11%	14%	-8%	33
CCN1C(=O)[C@H]2[C@@H](c3ccc(C(F)(F)F)cc3)N[C@]3(CCCN(CC4CCCCC4)C3=O)[C@H]2C1=O	u	8%	-7%	u	u
COc1cccc(N2CCN(C(=O)CC(NC(=O)c3ccccc3)c3ccccc3)CC2)c1 (centres undefined)	-30%	-2%	5%	-20%	-11
CSc1ccccc1NC(=O)CN(C)CC(=O)c1c(C)[nH]c2ccccc12	u	4%	-5%	u	19
CSc1ccccc1NC(=O)CN(C)CC(=O)Nc1ccc(Cl)cc1F	u	-5%	-2%	23µM*	-8
O=C(c1cccs1)N1N=C(c2ccccc2)CC1c1ccccc1 (centres undefined)	u	9%[9.24 µM]	-27%	u	-10
Cc1ccc(N=Nc2c(N)n[nH]c2N)cc1	-6%	20%	13%	2%	-64*
CCCC(=O)NCCc1nc2ccccc2n1Cc1c(F)cccc1Cl	15µM*	x	x	21µM*	x
CCC(=O)OC1=CN(Cc2ccccc2)S(=O)(=O)c2ccccc21	4%	x	x	8%	x
CCN(c1ccccc1)S(=O)(=O)c1ccc(NC(=O)c2nc(SC(C)C)ncc2Cl)cc1	18µM*	x	x	21µM*	x
N#Cc1c(-c2ccccc2)c(-c2ccccc2)nn(CC(=O)NNC(=O)Nc2ccc(Cl)c(Cl)c2)c1=O	u	15µM*	21µM*	u	8
COC(=O)C(Cc1ccccc1)NC(=O)CNC(=O)c1sc2ccccc2c1Cl (centres undefined)	u	1%	-9%	-7%	-17
COc1ccccc1NC(=O)C1CCN(S(=O)(=O)c2ccc3c(c2)CC(C)N3C(C)=O)CC1 (centres undefined)	u	-1%	1%	u	36
COc1ccc(CCNC(=O)C(=O)NCC(c2cccnc2)N2CCN(c3ccccc3)CC2)cc1 (centres undefined)	18µM*	x	x	23µM*	x
COc1ccc2c(CC(=O)Nc3ccc(OC)c(NS(=O)(=O)c4ccc(F)cc4)c3)coc2c1	-12%	-2%	5%	-6%	-25
O=C(C(Sc1ccccc1)c1ccccc1)N1CCN(c2ccccc2)CC1 (centres undefined)	u	-12%	-5%	u	u
COC(=O)c1cc2sc(C)cc2n1Cc1nc(-c2cccc(Br)c2)oc1C	-29%	x	x	0%	x
SMILES	TDP1 cell noCPT	HT1080 IDH1KD tx	HT1080-NT tox	TDP1 cell CPT	IL-1B inflam inh
CCSc1nc(C2CC2)cc(-c2cccs2)c1C#N	u	3%	5%	-27%	14
Cc1cc(C)c(Cc2c(C)nc3c(C(=O)NCc4ccco4)cnn3c2C)c(C)c1	8.2µM*	-5%	-1%	7.3µM*	-1
Cc1ccc(OC(=O)N(C)C[C@H]2OCc3cn(nn3)CCCC(=O)N([C@H](C)CO)C[C@@H]2C)cc1	13%	-8%	-10%	6%	22
O=C(NCCc1nccs1)C1CCC(=O)N(CCc2ccc(Cl)cc2)C1 (centres undefined)	6%	6%	7%	-2%	1
CCC(c1nnnn1-c1ccc2c(c1)OCCO2)N1CCc2ccccc2C1 (centres undefined)	u	-9%	-2%	u	4
COc1ccc(OC)c(CNC(=O)c2c(C)oc3ncn(CC(C)C)c(=O)c23)c1	16µM*	x	x	u	x
Cc1cccc(C(=O)Nc2ccccc2C(=O)OCc2cc(=O)n3nc(C4CC4)sc3n2)c1	4%	x	x	2%	x
CCc1cc(=O)oc2cc(C)cc(OCC(=O)N3CCC(C(=O)NC(C)C)(c4ccccc4)CC3)c12	21µM*	-16%	-27%	23µM*	u
CN1CCN(c2ncc3nc(CCc4ccccc4)c(=O)n(C)c3n2)CC1	u	x	x	23µM*	x
CCOc1ccc(-c2cc(C(=O)OC)nc3c2c(=O)n(C)c(=O)n3C)cc1	-12%	5%	7%	2%	37
COCCN(C(=O)CNC(=O)c1ccco1)C(C(=O)NC1CCCCC1)c1cccs1 (centres undefined)	-3%	12%	14%	-25%	0
CCOC(=O)N1CCC(n2c(SCC(=O)N3CCCC3)nc3ccccc3c2=O)CC1	18µM*	-9%	-1%	23µM*	19
COc1ccc(C2=C(Nc3ccc(C)cc3)c3ccccc3C2=O)cc1	u	18%	1%	5.2µM*	2
O=S(=O)(NCCc1ccc(Cl)cc1)c1ccc(N2CCCCS2(=O)=O)cc1	23µM*	x	x	18µM*	x
CCCN1CNc2c(c(=O)[nH]c(=S)n2CCc2cccs2)C1	-13%	24%	19%	-26%	x
Cc1cc(=O)oc2cc(OCC(=O)N3CCN(c4ccccc4)CC3)ccc12	0%	9%	0%[9.24 µM]	-12%	0
COc1cccc(NC(=O)CN(C)C(=O)c2cc(-c3ccco3)nc3ccccc23)c1	18µM*	-4%	-20%	u	-6
C1CCN2CC3CC(CN4CCCC[C@@H]34)C2C1 (some centres undefined)	-5%	x	x	7%	x
Cc1nc2sc(-c3ccccc3)nn2c(=O)c1Br	u	1%	-2%	23µM*	1
COc1ccc(NC(=O)c2oc3ccccc3c2NC(=O)C2CCCO2)cc1OC (centres undefined)	18µM*	-18%	-1%	u	0
Cc1nnc(NC(=O)c2ccc(F)c(S(=O)(=O)N3CCOCC3)c2)s1	-8%	8%	8%	-3%	15
CCOc1ccccc1N1CC(c2nc3ccccc3n2CCCOc2ccc(OC)cc2)CC1=O (centres undefined)	8%	x	x	0%	x
CCCCCCN[C@H]1CCC2C3CC=C4C[C@@H](O)CC[C@]4(C)C3CC[C@@]21C (some centres undefined)	u	u	-11%	16µM*	-2
O=C(CSc1nc2[nH]ncc2c(=O)[nH]1)Nc1ccc(Cl)cc1	-17%	-16%	-5%	-2%	-7
